# ChEMBL document CHEMBL3988442, “University of Dundee, Small-Polar-MMV Screening Library” (2021)
# The campaign covered roughly 48,000 compounds. About 13,000 (27%) showed an effect of 50% or more. Some of the results follow.
# System: Wolbachia pipientis
# Experiment: Anti-Wolbachia Cell-Based Screen
# Assay type: functional
# Set-up: scale not given: in the data most compounds retested in dose-response had high values
# Details: 5 µM
row,Structure (SMILES),Percent Effect [%]
1,Cn1cc(CN2CCC(F)(F)C3(CCN(c4ncc(F)cn4)C3)C2)cn1.O=C(O)C(F)(F)F (configuration not stated),107.8
2,c1cncc(NCCNC2CSCCSC2)c1,16.15
3,CCN1CCn2c(C)cnc2C12CCN(C(=O)COC)CC2.O=C(O)C(F)(F)F.O=C(O)C(F)(F)F,77.99
4,Cc1ccc(N2CCC(c3[nH]ncc3Cc3ccccc3)CC2)nn1,27.05
5,Cc1cnn(CC2CN(Cc3nc4ccccc4o3)CCO2)c1 (configuration not stated),139.9
6,Cc1c(NC(=O)NCC(C)N2CCOCC2)cccc1OC(F)F (configuration not stated),-9.929
7,Cc1nnc(N2CCCC(C(=O)c3cccc(Cl)c3)C2)o1 (configuration not stated),-20.06
8,Clc1ccc2oc(C3CCN(Cc4cccnc4)CC3)nc2c1,-21.47
9,CCN(CC)C(=O)c1ccc(COc2ccccc2C#N)o1,-6.305
10,Cc1c(Br)cccc1C(=O)NCC1CCNCC1.Cl,5.039
11,Cc1cccc(C(=O)N2CCc3c(CN(C)C)nn(C)c3C2)n1,94.16
12,CC(C(=O)NCCCN1CCCCCC1=O)n1cncn1 (configuration not stated),-4.192
13,COc1cccc(N2CCC(CNCc3cccc(C#N)c3)C2)c1 (configuration not stated),82.37
14,CN1CCc2ccc(NCc3cccs3)cc2C1=O,-3.883
15,CCc1c(C)nc2cc(C3CCN(CCc4ccccc4)C3)nn2c1O (configuration not stated),76.13
16,O=C(NC1CCN(C2CC2)CC1)c1cc(Cl)ccc1-n1cnnn1,-15.3
17,COCC1CN(c2ncc(F)cn2)Cc2cnn(C)c21.O=C(O)C(F)(F)F.O=C(O)C(F)(F)F (configuration not stated),94.8
18,OC1(c2cn(C3CCN(C4CCSC4)CC3)nn2)CCCC1 (configuration not stated),-22.68
19,O=C([C@H]1CCCO1)N1CC[C@H](O)[C@@H]1Cc1cccnc1,104.4
20,C1CCN(CCOC2CCNCC2)CC1,5.861
21,COc1ncccc1NC(=O)c1[nH]nc(C(C)C)c1Br,15.14

row,Structure (SMILES),Percent Effect [%]
1,CCc1nnc(CN2CCN(C(=O)c3ccccn3)CC2)o1,-6.012
2,O=C(CCn1cncn1)N1CCCC1c1noc(C2CC2)n1 (configuration not stated),89.8
3,COc1cc(N2CC[C@@H]3O[C@@H](C(=O)NC(C)C)C[C@@H]32)ncn1,103.8
4,CC(=O)c1ccc(-c2cnn(CC(=O)Nc3cc(C)nn3C)c2)nc1,2.251
5,COCCSCC(=O)NC1(c2cccc(Br)c2)CC1,-2.226
6,O=C(NCCNc1ccccn1)NCC1CCS(=O)(=O)C1 (configuration not stated),7.118
7,Cc1cccc(C(=O)N2CCCn3c(CN4CCCCC4)nnc3C2)c1,-5.352
8,Cc1ccc(-c2cc(C(=O)NCCCc3csc(N)n3)[nH]n2)s1,-6.732
9,CC(C)OC(=O)N1CCC(c2nnc(Cn3ccnc3)n2C)CC1,96.34
10,CN(C)CC(C)(C)CN1CCC(c2ccnc(-c3cccc(O)c3)c2)C1 (configuration not stated),-7.648
11,c1coc(-c2noc(CN3CCc4c(ncn4C4CC4)C3)n2)c1,-13.05
12,CN1CCCn2c(nc(CNC(=O)c3ccsc3)cc2=O)C1.O=C(O)C(F)(F)F,-36.6
13,CCn1cc(NC(=O)NCc2ccc(CO)c(F)c2)cn1,112.4
14,COC1(CNS(=O)(=O)c2ccccc2Cl)CCSC1 (configuration not stated),-2.993
15,Cc1n[nH]c(C)c1CNC(=O)c1cn(CCC2CCCCN2)nn1 (configuration not stated),-13.81
16,CCc1c(C)nc2cc(C3CCN(Cc4ccccc4F)C3)nn2c1O (configuration not stated),-15.15
17,CC(C)c1nnc2n1CCN(C(=O)c1cnc(C3CC3)s1)C2,-14.42
18,Cc1cc(C2CCCN(CC(=O)Nc3nc4c(s3)CCC4)C2)n[nH]1 (configuration not stated),7.579
19,Cc1nn(C)c(C)c1S(=O)(=O)N(CC(N)=O)CC(C)C,0.7063
20,CCCN1CCC(Cc2noc(-c3ncccc3C)n2)CC1,80.84
21,CC(C)(C)c1ccc(-c2n[nH]c3c2CN(CC2CCOC2)CC3)cc1 (configuration not stated),5.17

row,Structure (SMILES),Percent Effect [%]
1,CCO[C@@H]1C[C@H]2CN(Cc3ccc(C)o3)CCN2C1.O=C(O)C(F)(F)F.O=C(O)C(F)(F)F,-6.795
2,CC(CNC(=O)c1nc(N2CCOCC2)ncc1Cl)c1ccccc1 (configuration not stated),-18.26
3,CC(C)Cc1nc(NC(=O)c2cccnc2)n[nH]1,118.7
4,Cc1csc([C@H]2C[C@@H]3CCN(C(=O)c4cnccn4)C[C@H]3O2)n1,7.08
5,O=C(NCC1CC1)c1cc2c(s1)CCN2c1ncccn1,107.3
6,Cc1nn(C)cc1-c1ccnc(N(C)Cc2cccs2)n1,-35.4
7,Cc1ccc(-n2cc(C(=O)N3CCCC(n4cccn4)C3)nn2)cc1 (configuration not stated),117.4
8,CC(C)N1CCCC1c1csc(N)n1 (configuration not stated),125.7
9,COC[C@@]12CCO[C@@H]1CCN(C(=O)COc1ccccc1OC)C2,3.153
10,Cc1cc(C)cc(-c2cc(C3CCOC3)c(C#N)c(N)n2)c1 (configuration not stated),8.915
11,CCOCC(=O)N1C[C@@H]2CCN(c3cnccn3)C[C@@H]2C1.O=C(O)C(F)(F)F,110.3
12,CCC(CN1CCCC1)n1cncc1-c1cnn(Cc2ccccc2)c1.Cl (configuration not stated),116
13,OCCN(Cc1cccnc1)c1cnc2ccccc2n1,-10.33
14,CCN1CCn2c(C)cnc2C12CCN(C(=O)C(C)C)CC2.O=C(O)C(F)(F)F.O=C(O)C(F)(F)F,108.7
15,Cc1nc[nH]c1CN(C)CC1CCCN(CCc2ccc(Cl)cc2)C1 (configuration not stated),-5.725
16,CCOCC(=O)N1CC[C@H]2OCC[C@@]2(COc2ncccc2F)C1.O=C(O)C(F)(F)F,-3.289
17,c1cncc(O[C@H]2COCCN(Cc3c[nH]c4ccccc34)C2)c1,0.3938
18,CCc1c(C)sc(NC(=O)CN2CCN(CC)CC2)c1C(=O)OC,-10.89
19,Cc1nc2n(n1)CC(NCc1ccccc1OCC(=O)N(C)C)CC2 (configuration not stated),1.473
20,COc1ccc2c(c1)OC1(CCN(Cc3ccccc3C)CC1)CC2=O,114.8
